# Laboratory results from PubChem BioAssay (NCATS).
# Results filed as inconclusive are left out. A call without a number means that no potency is given here. A number with no mark means an inactive call. Activity calls are given as the source filed them. The call rests on the fitted dose curve; in most records, active means well fitted inhibition curve with a large enough effect; inconclusive means small, poorly fitted or top-dose-only effect; inactive means no such curve, though single readings can be large or run the other way. Where a SMILES comes first, the peptide text is derived from it.
# System: Zika virus NS2B-NS3 protease (unlinked complex)
# Test: Primary screen GU Rhodamine qHTS for Zika virus inhibitors: Unlinked NS2B-NS3 protease assay (AID 1347159); further: nearly all actives have a fitted effect of over 60% in size
# Conditions: Recombinant ZIKV NS2B-NS3 protease, Rhodamine110 substrate fluorescence; series mostly up to 107 µM
# Summary of the method: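 Noncovalent NS2B hydrophilic domain/NS3 protease complex (25 nM final) in 10 mM Tris-HCl pH 8.0, 0.01% Tween 20, preincubated 15 min with compounds (up to 114 microM), then 1.5 microM Rhodamine110 substrate. Fluorescence change over 15 min fitted to 4-parameter Hill.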
# Potency means the concentration at half of the fitted maximal effect.
Structure (SMILES),Potency,"activity change, negative = inhibition"
C/C=C(/C)C(=O)O[C@H]1C[C@]2(C)O[C@@H]2[C@@H](OC(C)=O)[C@@]2(C)CC[C@@](O)(C(C)C)[C@H]12,inactive,
CCC(C)C(N)C(=O)NCCN1CCOCC1 (centres undefined),inactive,
C=C1CC[C@@]2(OC1)O[C@H]1CC3[C@@H]4CC=C5C[C@@H](O)C[C@@H](O[C@@H]6OC[C@H](O)[C@H](O)[C@H]6O[C@@H]6O[C@@H](C)[C@H](O)[C@@H](O)[C@H]6O)[C@]5(C)C4CC[C@]3(C)[C@H]1[C@@H]2C (some centres undefined),inactive,
CC1OC(O[C@@H]2[C@@H](O)[C@H](OC(=O)[C@]34CCC(C)(C)C[C@H]3C3=CCC5[C@@]6(C)CC[C@H](O[C@@H]7O[C@H](C(=O)O)[C@@H](O)[C@H](O[C@@H]8OC[C@@H](O)[C@H](O)[C@H]8O)[C@H]7O[C@@H]7O[C@H](CO)[C@H](O)[C@H](O)[C@H]7O)[C@@](C)(C=O)C6CC[C@@]5(C)[C@]3(C)C[C@H]4O)O[C@H](C)[C@@H]2OC2OC(C)C(OC3OCC(O)C(O)C3O)C(O)C2O)C(O)C(O)C1O (some centres undefined),,7.56% [at 19.1 µM]
C[C@@H]1C(=O)O[C@H](C)[C@H]1C[C@@H](O)[C@](C)(O)[C@H]1CC[C@@]2(O)C3=CC(=O)[C@@H]4C[C@@H](O)[C@@H](O)C[C@]4(C)C3CC[C@]12C (some centres undefined),inactive,
COC(=O)C1C(c2ccc(O)cc2)C(C(=O)O)C1c1ccc(O)cc1 (centres undefined),inactive,
COc1cc(C(CO)CO[C@@H]2O[C@H](CO)[C@@H](O)[C@H](O)[C@H]2O)ccc1O (some centres undefined),inactive,
CCCC/C=C\CCCCCc1cc(=O)c2ccccc2n1C,inactive,
COc1ccc(/C=C/C(=O)O[C@@H]2[C@@H](O[C@@H]3O[C@H](CO)[C@@H](O)[C@H](O)[C@H]3O)[C@@H](O)[C@H](O[C@H]3C4C=CO[C@@H](O[C@@H]5O[C@H](CO)[C@@H](O)[C@H](O)[C@H]5O)C4[C@@]4(CO)O[C@@H]34)O[C@H]2C)cc1 (some centres undefined),inactive,
C/C=C1\[C@H](O[C@@H]2O[C@H](CO)[C@@H](O)[C@H](O)[C@H]2O)OC=C(C(=O)OCCc2ccc(O)cc2)[C@H]1CC(=O)OCCc1ccc(O)cc1,inactive,
COc1cc(O)cc(C)c1C(=O)O[C@H]1[C@@H](O)[C@@H](n2ccc(=O)[nH]c2=O)O[C@@H]1CO,inactive,
On1ncc(C2CCNCC2)c1-c1cccc(-c2ccccc2)c1,inactive,
CC1(C)CC[C@]2(C(=O)O)CC[C@]3(C)C(=CCC4[C@@]5(C)C[C@@H](O)[C@H](O)[C@@](C)(CO)C5[C@H](O)C[C@]43C)[C@@H]2C1 (some centres undefined),inactive,
C/C=C(\C)C(=O)OC1C(C)C2(O)C3C=C(C)C(=O)C3CC(CO)=CC2C2C(C)(C)C12OC(C)=O (centres undefined),inactive,
CC(=O)N[C@H]1[C@H](O[C@H]2CC[C@]3(C)C4CC=C5[C@@H]6CC(C)(C)CC[C@]6(C(=O)O)[C@H](O)C[C@@]5(C)[C@]4(C)CC[C@H]3C2(C)C)O[C@H](CO)[C@@H](O)[C@@H]1O (some centres undefined),inactive,
CC(=C\C(C)O)/C=C(\C)C(=O)CC1CC(CC(N)=O)CC(=O)O1 (centres undefined),inactive,
COc1cc(/C=C/C(=O)O[C@H]2[C@H](O)[C@@H](CO)O[C@@]2(CO)O[C@H]2O[C@H](CO)[C@@H](O)[C@H](O)[C@H]2O)cc(OC)c1O,inactive,
CCOc1nc2c(N)ncnc2n1CC,inactive,
C[C@]1(O)CC[C@@H]2C(C(=O)O)=CO[C@@H](O[C@@H]3O[C@H](CO)[C@@H](O)[C@H](O)[C@H]3O)[C@@H]21,inactive,
O=C(NC1CCN(CC(F)(F)F)CC1)c1ccc(-c2cccc(F)c2)nc1,inactive,

Structure (SMILES),Potency,"activity change, negative = inhibition"
C/C=C(\C)C(=O)OC[C@H]1O[C@@H](O[C@H]2[C@@H](O[C@H]3O[C@H](CO)[C@@H](O)[C@H](O)[C@H]3O[C@@H]3O[C@H](CO)[C@@H](O)[C@H](O)[C@H]3O)O[C@H](COC(=O)/C(C)=C/C)[C@@H](O)[C@@H]2O)[C@H](O)[C@@H](O)[C@@H]1O,inactive,
CC1(C)CC=C(C#Cc2ccccc2)c2cc(/C=C/c3ccc(C(=O)O)cc3)ccc21,6.31 µM (active),
CC1CCC2(NC1)OC1C(O)C3C4CCC5CC(O[C@@H]6O[C@H](CO)[C@@H](O)[C@H](O)[C@H]6O[C@@H]6O[C@@H](C)[C@H](O)[C@@H](O)[C@H]6O)CCC5(C)C4CCC3(C)C1C2C (some centres undefined),inactive,
CCN(CCN(C)C)C(=O)CNCc1cc(C(N)=O)ccn1,inactive,
COc1ccc(/C=C/C(N)=O)cc1OC,inactive,
Oc1ccc2c(-c3c(-c4ccccn4)nn4c3CCC4)ccnc2c1,inactive,
N#CN1CCC[C@@H](n2nc(-c3ccc(Oc4ccc(F)cc4F)cc3)c(C(N)=O)c2N)C1,inactive,
Cc1c(F)cc(C(=O)NC2CC2)cc1-c1ccc(C(=O)NCC(C)(C)C)cn1,inactive,
Cc1ccc(C)c(S(=O)(=O)n2cnc3ccccc32)c1,inactive,
C=C(COC(=O)C(C)C)C1Oc2cc(C(C)=O)ccc2C1OC(=O)C(C)C (centres undefined),inactive,
COc1ccc(/C=C/C(=O)O[C@@H]2[C@@H](O)[C@@H](O)[C@H](O[C@H]3[C@@H]4C=CO[C@@H](O[C@@H]5O[C@H](CO)[C@@H](O)[C@H](O)[C@H]5O)[C@@H]4[C@@]4(CO)O[C@@H]34)O[C@H]2C)cc1,inactive,
CC(=O)NC(Cc1ccccc1)C(=O)NC(C(=O)O)C(C)C (stereo not drawn) (Ac-Phe-Val-OH; configuration not given here),inactive,
CC(NC(=O)c1ccccc1N)C(=O)O (centres undefined),inactive,
C/C=C(\C)C(=O)OC1CC2C(CC=C3CC(OC4CC(OC)C(OC5CC(OC)C(OC6CC(OC)C(OC7CC(OC)C(OC8CC(OC)C(OC9OC(CO)C(O)C(O)C9O)C(C)O8)C(C)O7)C(C)O6)C(C)O5)C(C)O4)CCC32C)C2(O)CCC(C(C)=O)C12C (centres undefined),,20.8% [at 19.1 µM]
CN1CCN(C(=O)c2cc3cc(Cl)ccc3[nH]2)CC1,inactive,
N#Cc1ccc(C2CCCc3cncn32)cc1 (centres undefined),inactive,
C=C(CO)C(=O)O[C@H]1C[C@@]23O[C@@H]2CC/C(=C/[C@H]2OC(=O)C(=C)[C@H]12)CO[C@H]3O,inactive,
C/C=C(\C)C(=O)OCC1OC(OC2OC(CO)C(O)C(O)C2O)C(O)C(O)C1O (centres undefined),inactive,
C=C1C[C@H](O)[C@@H](O)[C@@]2(C)C1[C@@H](O)[C@H]1OC(=O)C3[C@@H](C)[C@@H](O)[C@H](O)C2[C@]31C (some centres undefined),inactive,
